This note sets out measurements from PubChem BioAssay.

Assay [1] has as its system Aerobactin synthetase IucA (Klebsiella pneumoniae). Put plainly: IucA aerobactin synthetase inhibitors, biochemical, Tocris library, absorbance (AID 1345561).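 Also: 100% = enzyme without compound and 0% = no enzyme.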 As to conditions: purified IucA enzyme assay, absorbance (OD) read-out; stronger effect = lower value;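 tested at 8 µM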.
The nature of assay [2]: sensitizers of A549 cells to miR-34 induction, primary screen, imaging, A549 dox-inducible miR-34, nuclei and caspase counts (AID 1347080;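 active = compounds whose cell count with miR-34 switched on is under 0.7 times the count with it off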). As to conditions: A549 miR-34 inducible, Hoechst nuclei count, 48 h.
Assay [3] can be described thus: viability rescue of complex I mutant cybrids, primary screen, cell-based, galactose medium, ATP luminescence (AID 1645843;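 active = z-score of at least 1.8 in each of two replicates, scored against plate mean and spread of sample wells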;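 also: positive z means more ATP and so rescue of galactose-driven cybrid death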). Particulars: complex I mutant cybrid cells, 72 h, stronger effect = higher value.
Assay [4] is described as follows: circadian clock period modulators, cell-based, LOPAC library, luminescence reporter (AID 2774).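 Also: values are relative to mean of DMSO wells on each plate.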 Particulars: circadian reporter cells, at 7 µM, actives lie on both sides.
Assay [5] relates to Hepatitis C virus NS3 helicase. Put plainly: HCV NS3 helicase inhibitors, primary screen, biochemical, fluorescence polarization, LOPAC1280 library (AID 687035; in the data active = inhibition above about 37%). As to conditions: Purified HCV NS3 helicase, Cy5-dT15 ssDNA binding fluorescence polarization; stronger effect = higher value; concentration not given here. A general note: In fluorescence polarisation assays a small probe gives low polarisation when free and higher when bound to something large.

Assay [6] can be described thus: Cy5 fluorescence quenching or enhancement artefacts, artefact control for HCV NS3 helicase inhibitor project, biochemical, LOPAC1280 (AID 687037). As to conditions: Cy5-DNA-NS3h complex fluorescence interference counterscreen. A general note: Counterscreens check selectivity or assay interference.
A short description of assay [7]: liver-stage malaria parasite growth inhibition, primary screen, cell-based, HepG2, luciferase luminescence, HepG2 viability (AID 624349; in the data active = parasite load remaining mostly below about 12%, no sharp cut-off; inactive = mostly above about 10%;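 also: 100% = mean of DMSO negative control wells on the same plate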). As to conditions: P. berghei liver stage in HepG2, luciferase luminescence, concentration not given here; parasite load remaining: stronger effect = lower value; viability: measured here: HepG2 viability without parasites.
The mark [8] stands for this setting: stronger effect = lower value, cell number ratio, induced over uninduced.
[9] abbreviates: measured here: relative caspase fold change +Dox/-Dox.
Where [10] appears, read: measured here: total cells with miR-34 induction, stronger effect = lower value.
Setting [11] is: measured here: total cells without miR-34 induction.

“And” between values parts separate entries of the source, which are not always exact repeats. Equal entries are not always repeated. The source made the active and inactive calls. Unless noted, no rule for the calls is given here.

Usually remaining activity stands for the signal under treatment as a percentage of the control signal. The inhibition is the drop in the measured response relative to a control, in per cent. What is called viability is a read-out of living cells in per cent, often relative to untreated cells.

Consider `CC1=C(C(=O)OCCN(Cc2ccccc2)c2ccccc2)C(c2cccc([N+](=O)[O-])c2)C(P2(=O)OCC(C)(C)CO2)=C(C)N1` (configuration not stated), for which the remaining activity in assay [1] is 131% (inactive). Further, the fold change in assay [2] (setting [8]) was 0.992 (inactive); in assay [2] (setting [9]), 1.07. The cell count in assay [2] (setting [10]) was 4790; in assay [2] (setting [11]), 4830. Besides, the z-score in assay [3] was -0.9 (inactive).
As to `CC[C@]1(O)C[C@H]2CN(CCc3c([nH]c4ccccc34)[C@@](C(=O)OC)(c3cc4c(cc3OC)N(C)[C@H]3[C@@](O)(C(=O)OC)[C@H](OC(C)=O)[C@]5(CC)C=CCN6CC[C@]43[C@@H]65)C2)C1`, the remaining activity in assay [1] is 123% (inactive). Further, the values for the fold change in assay [2] (setting [8]) and in assay [2] (setting [9]) were 1.06 (inactive) and 0.382, respectively. In addition, the cell count in assay [2] (setting [10]) turned out to be 1570; in assay [2] (setting [11]) it was 1480. Moreover, the z-score in assay [3] is -0.65 (inactive).
Consider `N#C/C(=C\c1ccc(O)c(O)c1)C(=O)Nc1ccccc1`, for which the period change in assay [4] was 0.11 h (inactive). For the same compound, the inhibition in assay [5] was -2% (inactive). Also, in assay [6], the fluorescence ratio (interference) is 0.9 (inactive). The remaining activity in assay [1] is 117% (inactive). In addition, the fold change was 1.02 (inactive) and 0.911 (inactive) in assay [2] (setting [8]); 0.933 and 1.77 in assay [2] (setting [9]). Further, the cell count in assay [2] (setting [10]) is 7050 and 7400; in assay [2] (setting [11]) it was 6920 and 8120. The z-score in assay [3] was -1.14 (inactive) and -0.745 (inactive).
`O=C(CCCc1ccc(-c2ccccc2F)cc1)Nc1ccc(O)cc1`: in assay [7], the parasite load remaining was 21.2% (inactive). Further, the viability in assay [7] is 102%. Moreover, the remaining activity in assay [1] was 95.9% (inactive). Moreover, the figures for the fold change in assay [2] (setting [8]) and in assay [2] (setting [9]) were 1.05 (inactive) and 1.19, respectively. Besides, the cell count in assay [2] (setting [10]) turned out to be 2340; in assay [2] (setting [11]), 2220. For the same compound, the z-score in assay [3] was -0.66 (inactive).
On to `Nc1[nH]nc2nc3ccccc3nc12`, for which, in assay [7], the parasite load remaining was 38.7% (inactive). For the same compound, the viability in assay [7] turned out to be 97.8%. For the same compound, the remaining activity in assay [1] is 110% (inactive). Further, the fold change was 0.889 (inactive) in assay [2] (setting [8]) and 0.743 in assay [2] (setting [9]). Moreover, the cell count was determined as 7860 in assay [2] (setting [10]) and 8840 in assay [2] (setting [11]). The z-score in assay [3] is -0.17 (inactive).
